Laboratory results taken from PubChem BioAssay AID1159580 (chemical genetic matrix, 2015).
About 2,000 (36%) of roughly 5,500 compounds were called active. About 18% were inconclusive and are not listed. The list shows a part of the results. Unmarked numbers belong to inactive results. Rule as the data show it: active = normalized growth mostly below about 0.91 (no sharp cut-off); inconclusive = no clear call, values can overlap the other calls; inactive = mostly above about 0.92.

Assay: chemical genetic growth profiling, strain panel (AID 1159580);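 also: tested at 20 µM; growth read once vehicle control cultures reached saturation at 30 °C; 1 = growth at the plate median or of vehicle wells; lower values mean less growth of the strain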
Conditions: S. cerevisiae deletion strains, growth OD
[1] = locus YHR030C, strain SLT2, hits give low values
[2] = locus YHR079C, strain IRE1, hits give low values
[3] = locus YJL095W, strain BCK1, hits give low values
[4] = locus YJR066W, strain TOR1, hits give low values
[5] = locus YLR113W, strain HOG1, hits give low values
[6] = locus YNL183C, strain NPR1, hits give low values
[7] = locus YOR231W, strain MKK1, hits give low values
[8] = locus YPL256C, strain CLN2, hits give low values

`O=C(CNC(=O)c1ccc(Cl)cc1)NO` showed a normalized growth (locus YAL021C, strain ccr4, hits give low values) of 1.01, a normalized growth (locus YAL026C, strain drs2, hits give low values) of 1.01 and a normalized growth (locus YAL030W, strain snc1, hits give low values) of 1.01. For the same molecule, the normalized growth (locus YBL061C, strain skt5, hits give low values) was 1.01, the normalized growth (locus YBR009C, strain hhf1, hits give low values) was 1.01 and the normalized growth (locus YBR023C, strain chs3, hits give low values) was 1.02. The normalized growth (locus YBR171W, strain sec66, hits give low values) was 1.02, the normalized growth (locus YBR231C, strain swc5, hits give low values) was 1.01 and the normalized growth (locus YBR279W, strain paf1, hits give low values) was 1.01. For the same molecule, the normalized growth (locus YCL011C, strain gbp2, hits give low values) was 1.01, the normalized growth (locus YCL016C, strain dcc1, hits give low values) was 1.02 and the normalized growth (locus YCL061C, strain MRC1, hits give low values) was 1. For the same molecule, the normalized growth (locus YCL069W, strain vba3, hits give low values) was 1.01, the normalized growth (locus YCR088W, strain abp1, hits give low values) was 1.01 and the normalized growth (locus YDL005C, strain med2, hits give low values) was 1.02. The normalized growth (locus YDL040C, strain nat1, hits give low values) was 1.01, the normalized growth (locus YDR001C, strain nth1, hits give low values) was 1 and the normalized growth (locus YDR069C, strain doa4, hits give low values) was 1.01. The normalized growth (locus YDR137W, strain rgp1, hits give low values) was 1.03, the normalized growth (locus YDR159W, strain sac3, hits give low values) was 1.01 and the normalized growth (locus YDR195W, strain ref2) was 0.972. It also gave a normalized growth (locus YDR297W, strain sur2, hits give low values) of 1.04, a normalized growth (locus YDR334W, strain swr1, hits give low values) of 1.02 and a normalized growth (locus YDR335W, strain msn5, hits give low values) of 1.02. It also gave a normalized growth (locus YDR392W, strain spt3, hits give low values) of 1, a normalized growth (locus YEL003W, strain gim4, hits give low values) of 1.01 and a normalized growth (locus YEL037C, strain rad23, hits give low values) of 1.04. The normalized growth (locus YEL061C, strain CIN8 (second series), hits give low values) was 1.01, the normalized growth (locus YER015W, strain faa2, hits give low values) was 1.01 and the normalized growth (locus YER016W, strain bim1, hits give low values) was 1.02. The normalized growth (locus YER111C, strain swi4, hits give low values) was 1.01, the normalized growth (locus YER155C, strain BEM2 (second series), hits give low values) was 1.03 and the normalized growth (locus YFR010W, strain ubp6, hits give low values) was 1.02. For the same molecule, the normalized growth (locus YGL167C, strain pmr1, hits give low values) was 1.01, the normalized growth (locus YGL173C, strain kem1, hits give low values) was 1.02 and the normalized growth (locus YGL227W, strain vid30, hits give low values) was 1.01. For the same molecule, the normalized growth (locus YGL240W, strain doc1, hits give low values) was 1.01, the normalized growth (locus YGL253W, strain hxk2, hits give low values) was 1.01 and the normalized growth (locus YHR013C, strain ard1, hits give low values) was 1.04. It also gave a normalized growth (locus YHR027C, strain rpn1, hits give low values) of 1.01, a normalized growth [1] of 1.02 and a normalized growth [2] of 1.03. The normalized growth (locus YHR142W, strain chs7, hits give low values) was 0.997, the normalized growth (locus YJL092W, strain hpr5, hits give low values) was 1.01 and the normalized growth (locus YJL095W, strain BCK1 (second series), hits give low values) was 1. The normalized growth [3] was 1.06, the normalized growth (locus YJL115W, strain asf1, hits give low values) was 1.02 and the normalized growth (locus YJL129C, strain trk1, hits give low values) was 1.03. For the same molecule, the normalized growth (locus YJL154C, strain vps35, hits give low values) was 1.02, the normalized growth (locus YJL164C, strain tpk1, hits give low values) was 1.01 and the normalized growth (locus YJL166W, strain qcr8, hits give low values) was 1.01. For the same molecule, the normalized growth (locus YJL187C, strain SWE1, hits give low values) was 1.01, the normalized growth [4] was 0.941 and the normalized growth (locus YKL160W, strain elf1, hits give low values) was 1.01. It also gave a normalized growth (locus YKR026C, strain gcn3, hits give low values) of 0.992, a normalized growth (locus YKR091W, strain srl3, hits give low values) of 1.01 and a normalized growth (locus YLL001W, strain dnm1, hits give low values) of 1.03. For the same molecule, the normalized growth (locus YLL026W, hits give low values) was 1.01, the normalized growth (locus YLL041C, strain sdh2, hits give low values) was 1.02 and the normalized growth (locus YLR027C, strain aat2, hits give low values) was 1.01. The normalized growth [5] was 1.04, the normalized growth (locus YLR221C, strain rsa3, hits give low values) was 1.01 and the normalized growth (locus YLR258W, strain gsy2, hits give low values) was 1.02. It also gave a normalized growth (locus YLR262C, strain YPT6 (second series), hits give low values) of 1.03, a normalized growth (locus YLR320W, strain mms22, hits give low values) of 1.01 and a normalized growth (locus YLR342W, strain FKS1, hits give low values) of 1.01. For the same molecule, the normalized growth (locus YLR357W, strain rsc2, hits give low values) was 1.02, the normalized growth (locus YLR370C, strain arc18, hits give low values) was 1.01 and the normalized growth (locus YLR384C, strain iki3, hits give low values) was 1.02. For the same molecule, the normalized growth (locus YML120C, strain ndi1, hits give low values) was 1.01, the normalized growth (locus YMR058W, strain fet3, hits give low values) was 1.01 and the normalized growth (locus YMR125W, strain sto1, hits give low values) was 1.01. It also gave a normalized growth (locus YMR129W, hits give low values) of 1.01, a normalized growth (locus YMR205C, strain PFK2, hits give low values) of 1.01 and a normalized growth (locus YMR231W, strain pep5, hits give low values) of 1.02. It also gave a normalized growth (locus YNL071W, strain lat1, hits give low values) of 1.02, a normalized growth [6] of 0.951 and a normalized growth (locus YNL209W, strain ssb2, hits give low values) of 1.02. The normalized growth (locus YNL248C, strain rpa49, hits give low values) was 1.01, the normalized growth (locus YNL322C, strain KRE1 (second series), hits give low values) was 1.01 and the normalized growth (locus YNR049C, strain mso1, hits give low values) was 1.01. The normalized growth (locus YOR001W, strain rrp6, hits give low values) was 1.02, the normalized growth (locus YOR070C, strain gyp1, hits give low values) was 1.02 and the normalized growth (locus YOR080W, strain dia2, hits give low values) was 1.01. It also gave a normalized growth (locus YOR083W, strain WHI5, hits give low values) of 1.01, a normalized growth (locus YOR106W, strain vam3, hits give low values) of 1.02 and a normalized growth [7] of 1.01. For the same molecule, the normalized growth (locus YOR265W, strain rbl2, hits give low values) was 1.01, the normalized growth (locus YOR270C, strain vph1, hits give low values) was 1.05 and the normalized growth (locus YOR290C, strain snf2, hits give low values) was 1.03. It also gave a normalized growth (locus YPL051W, strain arl3, hits give low values) of 1.01, a normalized growth (locus YPL078C, strain atp4, hits give low values) of 1.01 and a normalized growth (locus YPL106C, strain sse1, hits give low values) of 1.04. The normalized growth (locus YPL240C, strain hsp82, hits give low values) was 1.02 and the normalized growth [8] was 0.997.
Work on `O=C(NCC1COc2ccccc2O1)c1ccc(Cl)cc1` (stereo unspecified) yielded a normalized growth (locus YAR019C, strain CDC15, hits give low values) of 0.956, a normalized growth (locus YBL105C, strain PKC1, hits give low values) of 0.952 and a normalized growth (locus YBR135W, strain CKS1, hits give low values) of 0.935. It also gave a normalized growth (locus YBR136W, strain MEC1, hits give low values) of 0.957, a normalized growth (locus YBR160W, strain CDC28, hits give low values) of 0.959 and a normalized growth (locus YDL017W, strain CDC7, hits give low values) of 0.944. The normalized growth (locus YDL028C, strain MPS1, hits give low values) was 0.951, the normalized growth (locus YDL101C, strain DUN1, hits give low values) was 0.98 and the normalized growth (locus YDL108W, strain KIN28, hits give low values) was 0.951. The normalized growth (locus YDL132W, strain cdc53, hits give low values) was 0.936, the normalized growth (locus YDL214C, strain PRR2, hits give low values) was 0.837 and the normalized growth (locus YDR052C, strain DBF4, hits give low values) was 0.973. It also gave a normalized growth (locus YDR054C, strain cdc34, hits give low values) of 0.933, a normalized growth (locus YDR226W, strain ADK1, hits give low values) of 0.949 and a normalized growth (locus YDR477W, strain SNF1, hits give low values) of 0.734. The normalized growth (locus YER123W, strain YCK3, hits give low values) was 0.75, the normalized growth (locus YER133W, strain GLC7, hits give low values) was 0.463 (active) and the normalized growth (locus YFL009W, strain cdc4, hits give low values) was 0.942. For the same molecule, the normalized growth (locus YFL029C, strain CAK1, hits give low values) was 0.933, the normalized growth (locus YFR003C, strain YPI1, hits give low values) was 0.956 and the normalized growth (locus YFR019W, strain FAB1, hits give low values) was 0.745 (active). The normalized growth (locus YFR028C, strain CDC14, hits give low values) was 0.942, the normalized growth (locus YGR040W, strain KSS1, hits give low values) was 0.692 and the normalized growth (locus YGR052W, strain FMP48, hits give low values) was 0.899. The normalized growth (locus YGR092W, strain DBF2, hits give low values) was 0.753, the normalized growth [1] was 0.638 (active) and the normalized growth [2] was 0.759. It also gave a normalized growth (locus YHR082C, strain KSP1, hits give low values) of 0.88, a normalized growth (locus YHR205W, strain SCH9, hits give low values) of 0.901 and a normalized growth (locus YIL147C, strain SLN1, hits give low values) of 0.929. It also gave a normalized growth [3] of 0.586, a normalized growth (locus YJL128C, strain PBS2, hits give low values) of 0.948 and a normalized growth (locus YJL157C, strain FAR1, hits give low values) of 0.84. For the same molecule, the normalized growth (locus YJR016C, strain ILV3, hits give low values) was 0.936, the normalized growth (locus YJR066W, strain TOR1 (second series), hits give low values) was 0.561 (active) and the normalized growth [4] was 0.714. It also gave a normalized growth (locus YKL048C, strain ELM1, hits give low values) of 0.895, a normalized growth (locus YKL067W, strain YNK1, hits give low values) of 0.842 and a normalized growth (locus YKL101W, strain HSL1, hits give low values) of 0.92. The normalized growth (locus YKL193C, strain SDS22, hits give low values) was 0.933, the normalized growth (locus YKL203C, strain TOR2, hits give low values) was 0.708 (active) and the normalized growth [5] was 0.935. It also gave a normalized growth (locus YLR133W, strain CKI1, hits give low values) of 0.88, a normalized growth (locus YLR403W, strain SFP1, hits give low values) of 0.699 and a normalized growth (locus YML070W, strain DAK1, hits give low values) of 0.827. The normalized growth (locus YMR001C, strain CDC5, hits give low values) was 0.896, the normalized growth (locus YMR205C, strain PFK2 (second series), hits give low values) was 0.82 and the normalized growth (locus YMR277W, strain FCP1, hits give low values) was 0.923. The normalized growth (locus YNL006W, strain LST8, hits give low values) was 0.929, the normalized growth (locus YNL020C, strain ARK1, hits give low values) was 0.86 and the normalized growth (locus YNL161W, strain CBK1, hits give low values) was 0.958. It also gave a normalized growth [6] of 0.796, a normalized growth (locus YNL207W, strain RIO2, hits give low values) of 0.91 and a normalized growth (locus YNL222W, strain SSU72, hits give low values) of 0.948. For the same molecule, the normalized growth (locus YNL307C, strain MCK1 (second series), hits give low values) was 0.872, the normalized growth (locus YOL078W, strain AVO1, hits give low values) was 0.93 and the normalized growth (locus YOL136C, strain PFK27, hits give low values) was 0.802. The normalized growth (locus YOR061W, strain CKA2, hits give low values) was 0.886, the normalized growth (locus YOR119C, strain RIO1, hits give low values) was 0.723 and the normalized growth [7] was 0.771. The normalized growth (locus YOR329C, strain SCD5, hits give low values) was 0.938, the normalized growth (locus YPL031C, strain PHO85, hits give low values) was 0.662 (active) and the normalized growth (locus YPL153C, strain RAD53, hits give low values) was 0.649 (active). The normalized growth (locus YPL204W, strain HRR25, hits give low values) was 0.682, the normalized growth (locus YPL209C, strain IPL1, hits give low values) was 0.952 and the normalized growth [8] was 0.867. The normalized growth (locus YPR025C, strain CCL1, hits give low values) was 0.951, the normalized growth (locus YPR106W, strain ISR1, hits give low values) was 0.968 and the normalized growth (locus YPR111W, strain DBF20, hits give low values) was 0.962. For the same molecule, the normalized growth (strain NNK1, hits give low values) was 0.958 and the normalized growth (strain TSCII, hits give low values) was 0.92.
